Experimental data reported in the supplement of paper PMC6411743.
± gives the standard deviation of the averaged measurements. The full data set covers some 6,200 targets. This sample favours those with the largest changes.

Compound: Nc1ncnc2c1ncn2[C@@H]1O[C@H](COP(=O)(O)OP(=O)(O)NP(=O)(O)O)[C@@H](O)[C@H]1O [adenylyl imidodiphosphate]
Experiment: NP40-soluble protein abundance relative to vehicle (solubility fold change) (ratio); higher = more soluble protein in presence of AMP-PNP
Outline: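 Jurkat crude lysate (Dounce-homogenised) was treated with eight concentrations from 0.1 to 10 mM for 10 min at room temperature, then 3 min at 37 °C. It was solubilised with 0.8% NP40 and benzonase (60 min, 4 °C) and ultracentrifuged, and the supernatant was TMT-labelled for LC-MS/MS. Intensities were vsn-normalised, and the value is the fold change against the NP40-processed vehicle per replicate, from three independent experiments.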

Sequence of UniProt P20073 (P20073 whole entry): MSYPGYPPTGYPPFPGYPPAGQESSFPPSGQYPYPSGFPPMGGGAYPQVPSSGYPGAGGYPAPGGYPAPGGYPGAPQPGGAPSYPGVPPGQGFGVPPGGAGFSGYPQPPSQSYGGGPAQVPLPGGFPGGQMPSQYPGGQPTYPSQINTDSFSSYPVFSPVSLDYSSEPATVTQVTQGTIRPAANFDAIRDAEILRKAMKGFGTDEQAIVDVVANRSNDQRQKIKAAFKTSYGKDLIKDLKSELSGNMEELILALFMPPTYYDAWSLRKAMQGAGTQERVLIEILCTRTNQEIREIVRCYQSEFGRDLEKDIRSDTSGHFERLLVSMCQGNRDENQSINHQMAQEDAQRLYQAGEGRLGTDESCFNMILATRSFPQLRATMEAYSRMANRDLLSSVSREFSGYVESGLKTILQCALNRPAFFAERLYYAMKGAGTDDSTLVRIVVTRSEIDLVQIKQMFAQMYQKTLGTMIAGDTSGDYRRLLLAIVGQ
Sequence of UniProt P62318 (P62318 whole entry): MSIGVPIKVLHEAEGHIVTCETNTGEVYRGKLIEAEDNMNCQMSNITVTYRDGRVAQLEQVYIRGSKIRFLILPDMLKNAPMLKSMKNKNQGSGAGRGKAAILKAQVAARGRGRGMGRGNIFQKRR
Sequence of UniProt O75694 (O75694 whole entry): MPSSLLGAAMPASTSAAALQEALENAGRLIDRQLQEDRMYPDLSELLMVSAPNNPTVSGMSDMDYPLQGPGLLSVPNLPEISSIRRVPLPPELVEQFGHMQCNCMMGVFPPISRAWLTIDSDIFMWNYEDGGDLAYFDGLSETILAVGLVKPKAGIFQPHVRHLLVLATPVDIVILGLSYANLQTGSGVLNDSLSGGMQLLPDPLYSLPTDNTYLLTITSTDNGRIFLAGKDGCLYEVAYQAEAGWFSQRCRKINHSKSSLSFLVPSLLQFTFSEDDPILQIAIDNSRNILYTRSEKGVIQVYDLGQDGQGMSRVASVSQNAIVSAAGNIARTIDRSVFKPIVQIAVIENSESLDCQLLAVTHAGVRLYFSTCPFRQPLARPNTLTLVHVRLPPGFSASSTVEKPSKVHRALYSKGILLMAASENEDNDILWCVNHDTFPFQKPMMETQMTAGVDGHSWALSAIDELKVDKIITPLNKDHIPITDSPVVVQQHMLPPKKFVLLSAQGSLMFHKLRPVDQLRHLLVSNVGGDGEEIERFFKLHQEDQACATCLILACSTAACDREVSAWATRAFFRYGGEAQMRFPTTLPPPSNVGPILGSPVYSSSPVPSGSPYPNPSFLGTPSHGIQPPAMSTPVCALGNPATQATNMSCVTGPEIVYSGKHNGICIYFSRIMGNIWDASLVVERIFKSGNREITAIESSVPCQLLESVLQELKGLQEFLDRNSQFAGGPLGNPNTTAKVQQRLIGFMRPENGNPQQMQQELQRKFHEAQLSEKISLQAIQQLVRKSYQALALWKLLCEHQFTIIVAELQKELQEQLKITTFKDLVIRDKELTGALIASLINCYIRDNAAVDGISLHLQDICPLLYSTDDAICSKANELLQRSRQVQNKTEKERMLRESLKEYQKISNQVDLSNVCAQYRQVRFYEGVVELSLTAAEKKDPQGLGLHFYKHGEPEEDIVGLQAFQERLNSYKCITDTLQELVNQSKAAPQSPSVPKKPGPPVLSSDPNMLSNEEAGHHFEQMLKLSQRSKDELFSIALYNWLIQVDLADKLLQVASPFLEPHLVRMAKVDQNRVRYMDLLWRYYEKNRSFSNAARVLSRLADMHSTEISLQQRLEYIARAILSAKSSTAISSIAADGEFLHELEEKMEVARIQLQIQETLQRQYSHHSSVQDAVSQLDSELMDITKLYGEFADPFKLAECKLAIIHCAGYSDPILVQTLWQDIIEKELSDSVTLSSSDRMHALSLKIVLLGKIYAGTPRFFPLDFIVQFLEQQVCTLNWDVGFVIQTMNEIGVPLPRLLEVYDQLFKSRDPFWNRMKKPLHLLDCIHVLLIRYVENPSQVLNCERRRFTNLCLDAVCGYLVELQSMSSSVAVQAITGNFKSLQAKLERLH
Sequence of UniProt P16403 (P16403 whole entry): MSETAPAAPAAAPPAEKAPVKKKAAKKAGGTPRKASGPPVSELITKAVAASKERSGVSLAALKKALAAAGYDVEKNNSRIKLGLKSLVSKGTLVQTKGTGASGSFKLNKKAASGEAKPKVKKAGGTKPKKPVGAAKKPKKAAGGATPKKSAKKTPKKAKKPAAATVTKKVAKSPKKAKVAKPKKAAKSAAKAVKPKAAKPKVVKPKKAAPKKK
Sequence of UniProt Q13243 (Q13243 whole entry): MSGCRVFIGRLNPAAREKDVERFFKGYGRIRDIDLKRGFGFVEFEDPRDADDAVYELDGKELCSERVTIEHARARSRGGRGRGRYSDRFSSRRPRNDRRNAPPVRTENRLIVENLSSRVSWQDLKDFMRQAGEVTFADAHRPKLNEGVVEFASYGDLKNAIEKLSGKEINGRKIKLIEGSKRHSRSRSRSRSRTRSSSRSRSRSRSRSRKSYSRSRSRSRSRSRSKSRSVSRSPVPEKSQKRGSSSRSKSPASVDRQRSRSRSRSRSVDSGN
Sequence of UniProt O94804 (O94804 whole entry, looked up): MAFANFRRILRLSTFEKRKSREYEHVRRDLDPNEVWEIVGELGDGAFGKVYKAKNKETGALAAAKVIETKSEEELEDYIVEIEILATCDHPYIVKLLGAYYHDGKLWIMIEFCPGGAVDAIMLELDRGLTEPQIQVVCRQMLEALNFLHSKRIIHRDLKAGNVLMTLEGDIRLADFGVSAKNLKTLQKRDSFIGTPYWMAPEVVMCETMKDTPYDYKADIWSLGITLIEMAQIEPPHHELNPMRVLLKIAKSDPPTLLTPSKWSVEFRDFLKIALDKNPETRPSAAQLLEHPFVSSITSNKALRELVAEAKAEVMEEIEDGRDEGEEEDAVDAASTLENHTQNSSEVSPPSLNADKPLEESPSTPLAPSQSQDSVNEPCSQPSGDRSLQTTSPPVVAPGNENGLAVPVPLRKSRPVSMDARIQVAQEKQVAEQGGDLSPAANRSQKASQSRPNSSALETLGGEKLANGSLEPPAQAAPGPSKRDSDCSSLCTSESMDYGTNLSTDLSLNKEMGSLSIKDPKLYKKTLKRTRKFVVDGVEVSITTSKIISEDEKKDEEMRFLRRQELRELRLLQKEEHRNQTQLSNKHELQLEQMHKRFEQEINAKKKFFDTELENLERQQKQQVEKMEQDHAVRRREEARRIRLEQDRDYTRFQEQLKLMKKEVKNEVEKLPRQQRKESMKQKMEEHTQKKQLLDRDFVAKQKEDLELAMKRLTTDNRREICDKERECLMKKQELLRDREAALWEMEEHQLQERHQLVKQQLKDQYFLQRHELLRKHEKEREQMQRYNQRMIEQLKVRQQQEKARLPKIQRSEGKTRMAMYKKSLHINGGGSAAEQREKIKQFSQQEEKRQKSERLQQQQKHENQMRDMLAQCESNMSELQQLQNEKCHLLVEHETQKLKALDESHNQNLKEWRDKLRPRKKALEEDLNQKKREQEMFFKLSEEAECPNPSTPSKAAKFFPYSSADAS
Sequence of UniProt Q12974 (Q12974 whole entry): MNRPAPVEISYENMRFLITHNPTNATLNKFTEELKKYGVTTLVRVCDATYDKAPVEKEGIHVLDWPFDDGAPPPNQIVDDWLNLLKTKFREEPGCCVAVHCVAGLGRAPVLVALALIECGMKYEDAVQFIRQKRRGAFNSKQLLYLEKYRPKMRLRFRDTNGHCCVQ
Sequence of UniProt P29374 (P29374 whole entry): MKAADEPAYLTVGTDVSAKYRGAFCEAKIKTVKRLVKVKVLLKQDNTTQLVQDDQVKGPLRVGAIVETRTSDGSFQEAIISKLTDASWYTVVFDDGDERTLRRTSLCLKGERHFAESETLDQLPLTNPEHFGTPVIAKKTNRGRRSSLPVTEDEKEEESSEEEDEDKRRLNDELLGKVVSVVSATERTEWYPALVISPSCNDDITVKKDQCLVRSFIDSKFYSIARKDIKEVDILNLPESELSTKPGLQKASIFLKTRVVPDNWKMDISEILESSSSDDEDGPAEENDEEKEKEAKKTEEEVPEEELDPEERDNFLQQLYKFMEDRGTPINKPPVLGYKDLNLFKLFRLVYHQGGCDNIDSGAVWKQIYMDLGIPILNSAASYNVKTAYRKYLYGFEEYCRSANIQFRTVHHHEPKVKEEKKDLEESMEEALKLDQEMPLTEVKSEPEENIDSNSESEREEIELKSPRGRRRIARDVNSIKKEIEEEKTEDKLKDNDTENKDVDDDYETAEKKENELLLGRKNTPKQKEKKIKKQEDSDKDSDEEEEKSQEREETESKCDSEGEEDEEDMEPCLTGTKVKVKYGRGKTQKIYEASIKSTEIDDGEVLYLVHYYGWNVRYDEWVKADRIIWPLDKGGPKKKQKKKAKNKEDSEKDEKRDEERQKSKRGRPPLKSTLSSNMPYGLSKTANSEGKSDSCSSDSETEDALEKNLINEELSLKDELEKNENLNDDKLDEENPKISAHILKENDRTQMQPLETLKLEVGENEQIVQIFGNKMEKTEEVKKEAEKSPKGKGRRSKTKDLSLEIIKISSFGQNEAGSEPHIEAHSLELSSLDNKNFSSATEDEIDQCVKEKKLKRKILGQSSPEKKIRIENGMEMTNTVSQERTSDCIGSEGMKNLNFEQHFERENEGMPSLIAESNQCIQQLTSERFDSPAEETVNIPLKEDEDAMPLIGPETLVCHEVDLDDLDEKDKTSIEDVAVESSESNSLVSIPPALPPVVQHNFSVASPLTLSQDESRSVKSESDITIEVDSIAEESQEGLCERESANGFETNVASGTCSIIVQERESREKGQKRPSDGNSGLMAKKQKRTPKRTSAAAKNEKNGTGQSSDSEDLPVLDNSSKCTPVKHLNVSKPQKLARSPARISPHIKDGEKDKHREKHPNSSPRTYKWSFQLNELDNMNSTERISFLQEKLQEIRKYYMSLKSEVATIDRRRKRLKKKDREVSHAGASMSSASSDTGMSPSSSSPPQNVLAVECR
Sequence of UniProt P14854 (P14854 whole entry): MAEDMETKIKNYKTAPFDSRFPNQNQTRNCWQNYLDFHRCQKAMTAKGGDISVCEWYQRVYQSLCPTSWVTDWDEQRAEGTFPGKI

Target	NP40-soluble protein abundance (concentration: 1mM)	NP40-soluble protein abundance (concentration: 2mM)	NP40-soluble protein abundance (concentration: 4mM)	NP40-soluble protein abundance (concentration: 6mM)	NP40-soluble protein abundance (concentration: 8mM)	NP40-soluble protein abundance (concentration: 10mM)
UniProt Q13243	1.1 ± 0.056	1.2 ± 0.091	1.17 ± 0.07	1.19 ± 0.013	1.208 ± 0.0093	1.36 ± 0.12
UniProt P11388|P11388-2|P11388-3|P11388-4	1.66 ± 0.082	1.72 ± 0.05	1.82 ± 0.16	1.98 ± 0.14	2.04 ± 0.24	2.13 ± 0.27
SSRP1 (UniProt Q08945)	1.05 ± 0.053	1.07 ± 0.03	1.13 ± 0.045	1.35 ± 0.055	1.47 ± 0.058	1.73 ± 0.1
HIST1H1B (UniProt P16401)	1.052 ± 0.0074	1.18 ± 0.18	1.15 ± 0.11	1.27 ± 0.22	1.32 ± 0.21	1.59 ± 0.19
UniProt P00167|P00167-2	0.995 ± 0.028	0.984 ± 0.033	0.936 ± 0.036	0.992 ± 0.011	0.948 ± 0.021	0.966 ± 0.012
UniProt P62805	0.903 ± 0.073	0.951 ± 0.018	0.964 ± 0.046	1.12 ± 0.18	1.25 ± 0.16	1.52 ± 0.25
UniProt O94804	1.03 ± 0.017	1.04 ± 0.031	1.01 ± 0.027	0.987 ± 0.029	0.96 ± 0.012	0.991 ± 0.048
UniProt P10619|P10619-2|X6R5C5|X6R8A1	0.979 ± 0.018	0.987 ± 0.086	0.984 ± 0.044	1.05 ± 0.11	1.06 ± 0.083	1.07 ± 0.13
FXR2 (UniProt P51116)	1.07 ± 0.022	1.1 ± 0.023	1.2 ± 0.025	1.24 ± 0.076	1.33 ± 0.051	1.39 ± 0.12
DLAT (UniProt P10515)	0.959 ± 0.23	0.904 ± 0.2	0.904 ± 0.31	0.877 ± 0.31	0.899 ± 0.27	0.923 ± 0.31
HIST1H1C (UniProt P16403)	1.02 ± 0.05	1.13 ± 0.042	1.07 ± 0.023	1.17 ± 0.06	1.2 ± 0.095	1.54 ± 0.15
UniProt P51608-2|P51608|A0A087WXF0	1.04 ± 0.023	1.06 ± 0.016	1.04 ± 0.046	1.07 ± 0.019	1.07 ± 0.028	1.15 ± 0.042
UniProt Q12872|Q12872-2	1.04 ± 0.04	1.11 ± 0.061	1.12 ± 0.043	1.17 ± 0.097	1.2 ± 0.1	1.33 ± 0.1
NUP155 (UniProt O75694)	0.983 ± 0.046	0.919 ± 0.062	1 ± 0.025	0.98 ± 0.039	1.01 ± 0.035	1 ± 0.023
TXLNA (UniProt P40222)	1.04 ± 0.059	1.17 ± 0.13	1.08 ± 0.14	1.21 ± 0.15	1.35 ± 0.046	1.2 ± 0.2
DBI (UniProt P07108)	1.04 ± 0.064	1.06 ± 0.055	0.987 ± 0.015	0.96 ± 0.041	0.928 ± 0.025	0.997 ± 0.1
YBX1 (UniProt P67809)	0.986 ± 0.088	1.22 ± 0.36	1.07 ± 0.12	1.23 ± 0.072	1.21 ± 0.031	1.34 ± 0.067
UniProt P26368|P26368-2	0.986 ± 0.075	1 ± 0.025	1.11 ± 0.069	1.24 ± 0.098	1.41 ± 0.09	1.51 ± 0.12

Target	NP40-soluble protein abundance (concentration: 1mM)	NP40-soluble protein abundance (concentration: 2mM)	NP40-soluble protein abundance (concentration: 4mM)	NP40-soluble protein abundance (concentration: 6mM)	NP40-soluble protein abundance (concentration: 8mM)	NP40-soluble protein abundance (concentration: 10mM)
ERAL1 (UniProt O75616)	0.7647 ± 0.0038	0.6675 ± 0.0031	0.716 ± 0.036	0.681 ± 0.011	0.674 ± 0.062	0.636 ± 0.04
UniProt Q12974|Q12974-4	1.04 ± 0.032	1.022 ± 0.0039	0.956 ± 0.027	0.996 ± 0.025	1.02 ± 0.029	0.988 ± 0.02
UniProt P04049|P04049-2	1.03 ± 0.023	1.06 ± 0.037	1.07 ± 0.04	1.05 ± 0.036	1.06 ± 0.033	1.05 ± 0.032
NAA20 (UniProt P61599)	0.999 ± 0.039	0.9558 ± 0.0052	0.991 ± 0.022	0.973 ± 0.01	1.026 ± 0.0096	0.9551 ± 0.001
UniProt P54619|P54619-3|P54619-2	0.993 ± 0.015	0.871 ± 0.092	0.964 ± 0.035	0.943 ± 0.025	1.01 ± 0.02	0.905 ± 0.045
UniProt P20073|P20073-2	0.966 ± 0.053	0.996 ± 0.093	0.989 ± 0.069	0.998 ± 0.086	1.04 ± 0.052	0.995 ± 0.096
UniProt P62318|P62318-2	1.07 ± 0.086	1.12 ± 0.12	1.19 ± 0.099	1.22 ± 0.017	1.29 ± 0.09	1.32 ± 0.056
UniProt O95453|O95453-2|O95453-3	1.02 ± 0.018	0.975 ± 0.042	0.9979 ± 0.0039	0.991 ± 0.026	0.997 ± 0.016	0.968 ± 0.013
CAPZA2 (UniProt P47755)	1.01 ± 0.013	0.966 ± 0.02	0.9851 ± 0.0046	0.9821 ± 0.0042	1.004 ± 0.0091	0.986 ± 0.017
COX6B1 (UniProt P14854)	0.864 ± 0.041	0.926 ± 0.032	0.916 ± 0.063	0.86 ± 0.055	0.821 ± 0.016	0.839 ± 0.019
UniProt P16083|Q5TD07	1.02 ± 0.02	0.982 ± 0.074	0.988 ± 0.034	0.991 ± 0.02	0.993 ± 0.04	0.982 ± 0.052
RPL7 (UniProt P18124)	0.966 ± 0.094	0.953 ± 0.039	0.962 ± 0.07	0.895 ± 0.056	0.902 ± 0.097	0.985 ± 0.024
ARID4A (UniProt P29374)	1.06 ± 0.053	1.07 ± 0.039	1.07 ± 0.036	1.03 ± 0.031	1.01 ± 0.032	1.07 ± 0.033
UniProt P23771|P23771-2	0.959 ± 0.029	0.99 ± 0.043	0.9254 ± 0.0013	0.895 ± 0.0095	0.908 ± 0.012	0.908 ± 0.022
CLPX (UniProt O76031)	0.957 ± 0.062	0.969 ± 0.062	0.955 ± 0.074	0.909 ± 0.08	0.886 ± 0.074	0.923 ± 0.078
BANF1 (UniProt O75531)	2.32 ± 0.38	2.76 ± 0.16	3 ± 0.25	3.73 ± 0.25	4.03 ± 0.2	4.25 ± 0.21
UniProt P17812	0.932 ± 0.03	0.873 ± 0.06	0.91 ± 0.033	0.96 ± 0.077	0.97 ± 0.04	0.924 ± 0.044
